Among the data in PubChem BioAssay (Tox21) are Potency values, retold here.

Several values for one entry are separate records, joined by “and”; a condition that tells them apart may be missing. Equal values may be shown once. Results filed as inconclusive are left out. Where a call stands in place of a potency, no number is given. Activity calls are given as the source filed them. The call rests on the fitted dose curve.
Potency means the concentration at half of the fitted maximal effect.

The test is described as follows: qHTS assay for small molecules that induce genotoxicity in human embryonic kidney cells expressing luciferase-tagged ATAD5 - cell viability (AID 651634). Further: nearly all actives have a fitted effect of over 25% in size. The note with it: HEK293T ATAD5-luc cells viability, CellTiter-Fluor, 15.5 h; series mostly up to 83.3 µM. From the text:
National Center for Advancing Translational Sciences [NCATS]
NIH Chemical Genomics Center [NCGC]
U.S. Environmental Protection Agency [EPA]
National Institutes of Environmental Health Sciences [NIEHS]
National Toxicology Program [NTP]
U.S. Food and Drug Administration [FDA]
Enhanced Level of Genome Instability Gene 1 (ELG1; human ATAD5) protein levels increase in response to various types of DNA damage. Using a luciferase reporter-gene tagged with ElG1, a cell-based assay [developed by Kyungjae Myung, NHGRI, NIH] was used to measure the induction of ATAD5 in human embryonic kidney cells (HEK293T). So, increase in luciferase activity can be used to identify the compounds that cause genetic stress. In addition to genotoxicity, these cells were also used to test for cytotoxicity by measuring the protease activity within live cells.
Tox21 Assay Protocol Summary:
For cytotoxicity screening, 2,000 cells in 5 uL/well were dispensed into white, solid-bottom 1536-well plates using a Multidrop Combi (Thermo Scientific) dispenser. Following transfer of 23 nL compound or DMSO vehicle by a pin tool, the plates were incubated 15.5 hr at 37C and 5% CO2. 1 ul CellTiter-Fluor reagent (Promega, Madison, WI) was then added to each plate and following 30 min incubation at 37C, fluorescence intensity was quantified on a ViewLux CCD-based plate reader.
(In general: Quantitative high-throughput screening tests each substance at several concentrations.)
As to `Brc1cccc(-c2ccccc2)c1`, the Potency result was “inactive”.

Take `S=C=Nc1ccccc1`: the Potency result was “inactive”. With `Oc1ccc([C@H]2CNCc3c2ccc(O)c3O)cc1O` the entry was “inactive”. Consider `CCCCCON=O`, for which the Potency result was “inactive”. With `CNC(=O)Oc1cc(C)cc(C(C)C)c1`, the Potency entry was “inactive”.

On to `CNC(C)(C)Cc1ccccc1`, for which the Potency result was “inactive”. In the case of `CC(Cc1ccc2c(c1)OCO2)NO` (stereo not given) it was “inactive”. In the case of `Clc1cc(Cl)c(-c2cc(Cl)c(Cl)cc2Cl)cc1Cl` it was “inactive”. For the compound `CSC1=N[C@@](C)(c2ccccc2)C(=O)N1Nc1ccccc1`, the Potency entry is “inactive”. In the case of `CSC(=O)c1c(C(F)F)nc(C(F)(F)F)c(C(=O)SC)c1CC(C)C` it was “inactive”; in that of `[Cl-].[Cl-].[Cl-].[Yb+3]`, “inactive”; in that of `c1ccc2c(c1)cc1ccc3cccc4ccc2c1c34`, “inactive”. Turning to `Nc1nc(N)nc(Cl)n1`, the Potency entry is “inactive”. For the compound `CC(=O)C(Cl)C(=O)N(C)C` (stereo not given), the Potency entry was “inactive”. In the case of `[Cl][Hg][c]1ccccc1` it was 19.3 µM (active). With `C[C@H]1[C@H](c2ccc(Cl)cc2)SC(=O)N1C(=O)NC1CCCCC1` the entry was “inactive”.

Take `O=NN(CCO)CCO`: the Potency entry was “inactive”. Turning to `CC(C)N(C(=O)CCl)c1ccccc1`, the Potency was 27.3 µM (active) and 38.6 µM (active). For `BrCCCBr`, the Potency result was “inactive”.

For `Oc1ccc(Cl)c(Cl)c1`, the Potency entry was “inactive”. With `C=CCBr` the entry was “inactive”; with `Oc1ccc2[nH]cc(CCCCN3CC=C(c4ccccc4)CC3)c2c1`, “inactive”.

With `CC(=O)[O][Pb]([c]1ccccc1)([c]1ccccc1)[c]1ccccc1`, the Potency was 0.686 µM (active). For `Oc1cc(Cl)c(Cl)c(Cl)c1Cl`, the Potency result is “inactive”. With `CC(O)C(=O)[O][Hg][c]1ccccc1` (stereo not given) the figure was 0.969 µM (active).

Regarding `CC(=O)O.CC(=O)O.CC(=O)O.CC(=O)O.CC(=O)O.CC(=O)O.CC(=O)O.O.O.[Cr].[Cr].[Cr]`, the Potency entry is “inactive”. With `CCc1cccc(C)c1N(C(=O)CCl)[C@@H](C)COC`, the Potency result was “inactive”.

On to `Cc1ccc(C)c2ccccc12`, for which the Potency result is “inactive”.

As to `CCC[CH2][Sn]([CH2]CCC)([CH2]CCC)[CH2]CCC`, the Potency was 19.3 µM (active). `CC1(C)[C@H](/C=C2\CCSC2=O)[C@@H]1C(=O)OCc1coc(Cc2ccccc2)c1`: the Potency result was “inactive”. Consider `COP(=S)(NC(C)C)Oc1ccc(C)cc1[N+](=O)[O-]` (stereo not given), for which the Potency result is “inactive”. `N#Cc1c2ccccc2cc2ccccc12`: the Potency result was “inactive”. With `COC(=O)C(C)N(C(=O)c1ccco1)c1c(C)cccc1C` (stereo not given) the entry was “inactive”; with `O=[N+]([O-])[O-].[Tl+]`, “inactive”; with `C1=CCC=C1`, “inactive”. Take `N#Cc1ccc(N(CC(N)=O)CC(F)(F)F)cc1C(F)(F)F`: the Potency result was “inactive”. As to `CNC(=O)O/N=C(\C)C(C)S(C)(=O)=O` (stereo not given), the Potency entry was “inactive”. In the case of `Cc1ccccc1OP(=O)(Oc1ccccc1C)Oc1ccccc1C`, the Potency entry is “inactive”. Consider `CO/N=C(\C(=O)OC)c1ccccc1CO/N=C(\C)c1cccc(C(F)(F)F)c1`, for which the Potency entry is “inactive”. `O=C(N[C@@H]1N=C(c2ccccc2F)c2cccc3c2N(CC3)C1=O)c1cc2ccccc2[nH]1`: the Potency entry is “inactive”.
